In PubChem BioAssay AID651718 (The Scripps Research Institute Molecular Screening Center, 2012) one finds inhibition data, which are given here for 54 compounds.

As a reminder, the inhibition is the change of the read-out against control, counted positive when it falls.

The whole screen tested about 360,000 compounds, of which about 2,700 (0.75%) were called active. Only a selection was taken, and actives are over-represented in it overall. Unmarked numbers belong to inactive results. Cut-off read from the data, not from the text of the source: active = inhibition above about 4.5%; inactive = the rest.

For this assay, the system named is Methionine sulfoxide reductase A (Bos taurus). Put plainly: bovine MsrA enzyme inhibitors, primary screen, biochemical, absorbance, HTS (AID 651718).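 Note: 0% = vehicle wells with enzyme and 100% = reference inhibitor wells.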 As to conditions: purified bovine MsrA, absorbance read-out; at 15.5 µM; active compounds read high.
As to `CCc1nnc(NC(=O)/C=C/c2ccc(C)o2)s1`, the inhibition is 5.52% (active).
The figure for `CN(C)S(=O)(=O)c1cccc(NC(=S)N/N=C/C(=O)c2ccccc2)c1` is 1.15%.
To `CCN(CC)Cc1c(C(=O)OC)nnn1-c1nonc1N` belongs 0.6%; to `COC(=O)C1=C(C)N(Cc2cccc(C(F)(F)F)c2)C(=NCc2cccc(C(F)(F)F)c2)NC1c1ccccc1C(F)(F)F` (centres undefined), -1.33%; to `O=C(CCC(=O)N/N=C/c1ccc(Br)o1)N/N=C/c1ccc(Br)o1`, 1%.
As to `CC(=NNC(=O)c1ccc2nc[nH]c2c1)c1ccc(Br)cc1`, the inhibition was -0.04%.
To `COc1ccc(/C=C2\N=C3CCCN3C2=O)cc1` belongs 4.73% (active).
The figure for `CC(C)C[C@H]1CN([C@@H](Cc2ccccc2)CN2CCC[C@@H]2CN2C(=O)C(=O)NC[C@@H]2Cc2ccc(O)cc2)C(=O)C(=O)N1CCc1ccccc1` is -0.32%.
As to `CCOC(=O)c1c(C(C#N)C#N)cc(C)nc1C`, the inhibition is 5.28% (active).
With `Clc1cccc2c1C1CC2CCN1Cc1ccccc1` (centres undefined), the inhibition is -1.2%.
The figure for `COc1ccc(/C=N/Nc2ncnc3sc4c(c23)CCCC4)cc1O` is 4.5%; for `CC(=O)c1ccc(S(=O)(=O)N2CCN(c3nc4c(C)c(C)ccc4cc3C#N)CC2)cc1` it is 0.77%; for `CC(=O)c1sc2nc(SCC(=O)N3CCCCC3)[nH]c(=O)c2c1C` it is 6.38% (active).
To `Cc1ccc(S(=O)(=O)Oc2ccc(/C=N/NC(=O)c3c(Cl)cnn3C)cc2)cc1` belongs 0.98%.
In the case of `NC(=S)N/N=C/c1ccc([N+](=O)[O-])cc1`, the inhibition was 5.41% (active).
The figure for `O=C(NCC(c1ccco1)N1CCc2ccccc21)c1cccc(F)c1` (centres undefined) is -0.1%.
To `CC(C)Oc1c(Br)cc(Br)cc1/C=N/NC(N)=S` belongs 6.79% (active); to `COC(=O)C1=C(C)N(Cc2cccc(C(F)(F)F)c2)C(=NCc2ccccc2)NC1c1ccccc1C(F)(F)F` (centres undefined), -1.24%; to `N#Cc1cccc(C(=O)NCC2CCN(C(=O)C(=O)c3cc4ccccc4o3)CC2)c1`, 1.67%.
On to `CN1C(=O)C2CC(O)C(SC3CC4C(=O)N(C)C(=O)C4CC3O)CC2C1=O` (centres undefined), for which the inhibition was -0.2%.
With `CCOC(=O)C(C)n1cnc2c(nnn2-c2ccc(F)cc2)c1=O` (centres undefined), the inhibition is -0.86%.
To `O=C(NN=Cc1ccco1)C(=O)Nc1ccc(Cl)c([N+](=O)[O-])c1` belongs -0.74%.
To `COCCNC(=S)N(C)[C@H]1C[C@H]2c3[nH]c4ccccc4c3CCN2C[C@H]1[C@H](C)O` belongs 0.16%.
To `COc1ccc(/C=C2\SC(=O)N(CCC(=O)NC3CCS(=O)(=O)C3)C2=O)cc1` (centres undefined) belongs 7.15% (active); to `COc1ccccc1Oc1ccc(N/C=C2/CCCC2=O)cc1`, 1.18%.
`CCN1C(=O)N[C@@H](CCc2ccccc2)C(C(=O)OC)=C1C`: the inhibition is 0.27%.
To `O=C(N[C@H](Cc1ccccc1)C(=O)N1CCCN(Cc2cccs2)CC1)[C@H]1O[C@@H](n2ccc(=O)[nH]c2=O)[C@H](O)[C@@H]1O` belongs 0.08%; to `Cc1c(C(=O)OCC(=O)N2CCCC2=O)oc2ccccc12`, -1.01%; to `CN1CCNC(=O)C1CC(=O)NCCC1=CCCCC1` (centres undefined), 2.03%.
With `O=C(NCCc1nnc2ccc(SCC(=O)N3CCOCC3)nn12)c1ccccc1`, the inhibition was -0.18%.
To `O=C(N/N=C/c1ccc(Br)o1)c1cncc(Br)c1` belongs 4.63% (active).
The figure for `Cc1ccc(C)c(NC2=NCC(=O)N2c2ccc3c(c2)OCCO3)c1` is 0%; for `O=C(NCc1ccccc1)[C@@H]1CCCN1C(=O)[C@@H](NS(=O)(=O)c1ccc(F)cc1F)C1CCCCC1` it is 0.41%.
The figure for `OC(c1ccccc1)(c1ccccc1)C1CCN(CCCOc2ccc(-c3ccsc3)cc2)CC1` is 0.25%; for `O=C1Nc2ccccc2C1=NN=Cc1ccco1` it is 0.16%; for `CC(=NNC(N)=O)c1ccc(Cl)c(-n2cccc2)c1` it is -0.35%.
In the case of `Cc1ccc2nc(SCc3nnc(-c4ccccc4[N+](=O)[O-])o3)c(C#N)cc2c1`, the inhibition was -0.69%.
To `CC(=O)Nc1ccc2nc(NC(=O)CS(=O)(=O)c3ccc(F)cc3)sc2c1` belongs 1.73%; to `COc1ccc2[nH]c(=O)c(CNc3ccc(C)c(C)c3)cc2c1`, 1%.
For the compound `COc1cccc(C2=CC(=O)C[C@H](c3ccc(F)cc3)C2)c1OC`, the inhibition was 6.7% (active).
To `CC(=O)C1=C(O)C(=O)N(c2cccnc2)C1c1ccc([N+](=O)[O-])cc1` (centres undefined) belongs 3.72%; to `O=C(O)c1ccccc1Cc1ccc(F)c2ccccc12`, 0.31%.
Consider `CC(C)OCCCNC(=S)N1CCC(C(=O)c2ccc3c(c2)OCCO3)CC1`, for which the inhibition was -0.4%.
As to `Clc1cccc(-c2nc3nc4ccccc4nc3n2Cc2ccco2)c1`, the inhibition was 4.87% (active).
Regarding `CCOC(=O)c1ccc(NNC(C)=O)c([N+](=O)[O-])c1`, the inhibition is -0.39%.
Regarding `COc1ccc(-n2nnnc2SCC(=O)c2ccc(OC)c(OC)c2)cc1`, the inhibition is 1.76%.
Consider `Cc1cc(=O)oc2c3c(cc(OCC(=O)NCc4ccccn4)c12)OC(C)(C)CC3`, for which the inhibition is 2.4%.
The figure for `COc1ccc(/C=N\NC(=O)c2sc(N)nc2C)cc1OC` is 7.88% (active); for `NC(=O)c1ncn([C@@H]2O[C@H](C(=O)O)[C@@H](O)[C@H]2O)n1` it is 0.08%.
Turning to `N/C(=N\OS(=O)(=O)c1cccc([N+](=O)[O-])c1)c1ccncc1`, the inhibition was -0.51%.
Regarding `NC(=O)CSc1nnc(NC(=O)c2ccc(Br)o2)s1`, the inhibition is 4.64% (active).
The figure for `O=C(O)c1ccc(NN=CC2=C(N3CCOCC3)/C(=C/c3ccccc3)CC2)cc1` is 2.43%.
To `Cc1cc(C)c2cc(C#N)c(N3CCNCC3)nc2c1` belongs 0.05%.
Take `CCOc1ccccc1C(=O)N1CCC[C@@H]1C(=O)N1CCC[C@H]1C(=O)NCc1ccccc1`: the inhibition was 0%.
